The values that follow come from PubChem BioAssay (EPA / NIEHS).

One may read the AC50 as the midpoint of the concentration-response curve, whichever way the signal moves.

Inconclusive results are not listed. Active and inactive are the calls of the source. How the source made its calls, unless noted: active means hit-call score of the fitted dose curve at least 0.9, where 1 is the maximum; inactive means score below 0.9.

The target in experiment [1] is Myc proto-oncogene protein (Homo sapiens) (UniProt P01106). As to the kind of experiment: ATG_Myc_CIS: Attagene CIS-FACTORIAL HepG2 Assay for human Myelocytomatosis (Myc) Proto-Oncogene Transcription Factor (AID 2282990). As to conditions: HepG2, Attagene cis-reporter transcription factor activity; actives raise or lower the signal. The procedure, abridged: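 DMSO-normalised, bidirectionally fitted reporter mRNA signal. HepG2 cells transfected with cis reporter constructs, treated 24 h; transcripts detected by RT-PCR, 6-FAM primer extension and CE.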

The nature of experiment [2]: ATG_NRF2_ARE_CIS: Attagene CIS-FACTORIAL HepG2 Assay for human Nuclear Factor Erythroid 2 Related Factor 2 (NFR2) response to Antioxidant Response Elements (ARE) (AID 2282992).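 On AC50: reporter mRNA level measured by RT-PCR and capillary electrophoresis fluorescence.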 As to conditions: HepG2 Attagene ARE/NRF2 reporter, transcription factor activity; actives raise or lower the signal. A digest of the protocol: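 Multiplexed reporter mRNA profiling in HepG2 after a 24 h chemical exposure. Curves fitted in both directions relative to DMSO negative control.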

The nature of experiment [3]: ATG_Oct_MLP_CIS: Attagene CIS-FACTORIAL HepG2 Assay for human Octamer-Binding Transcription Factor (Oct) (AID 2282993). As to conditions: HepG2 Attagene cis-factorial Oct reporter, mRNA; actives raise or lower the signal. A digest of the protocol:
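HepG2 cells transiently transfected with cis-element-driven reporter transcription units (endogenous TF activity); 24 h compound exposure. Reporter mRNA quantified by RT-PCR, 6-FAM labelling, HpaI digestion and capillary electrophoresis; bidirectional fit versus DMSO baseline.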

Experiment [4] addresses Cellular tumor antigen p53 (Homo sapiens) (UniProt P04637). As to the kind of experiment: ATG_p53_CIS: Attagene CIS-FACTORIAL HepG2 Assay for human p53 Transcription Factor (AID 2282994). As to conditions: HepG2 p53 cis-element reporter, Attagene mRNA; actives raise or lower the signal. The procedure, abridged:
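Multiplexed reporter mRNA assay in human HepG2 liver cells; cis-regulated units report endogenous factor activity. Values come from bidirectional curve fitting against DMSO negative control after 24 h treatment.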

In experiment [5] the target is human Peroxisome Proliferator-activated Receptor alpha (PPARa), PPARA (gene 5465) (UniProt Q07869). As to the kind of experiment: ATG_PPARa_TRANS: Attagene TRANS-FACTORIAL HepG2 Assay for human Peroxisome Proliferator-activated Receptor alpha (PPARa) (AID 2283001; active means hit-call score of the fitted dose curve at least 0.9, where 1 is the maximum;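 on AC50: potency for gain of reporter signal over DMSO so agonist or activator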). The procedure, abridged: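 Gain-of-signal endpoint: reporter mRNA induction relative to DMSO, detected by fluorescent RT-PCR and capillary electrophoresis. HepG2 cells transiently carried GAL4-UAS-driven reporter units plus NR-Gal4 fusion; exposure lasted 24 h.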

For experiment [6], the target named is human Peroxisome Proliferator-activated Receptor delta (PPARd), PPARD (gene 5467) (UniProt Q03181). Description: ATG_PPARd_TRANS: Attagene TRANS-FACTORIAL HepG2 Assay for human Peroxisome Proliferator-activated Receptor delta (PPARd) (AID 2283002; active means hit-call score of the fitted dose curve at least 0.9, where 1 is the maximum). A digest of the protocol:
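Measured quantity: GAL4-UAS reporter transcript induction in HepG2 after 24 h chemical dosing, with NR-Gal4 chimeras supplied by transient transfection. Detection by RT-PCR and capillary electrophoresis; upward fit against DMSO.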

Experiment [7] deals with Peroxisome proliferator-activated receptor gamma (Homo sapiens) (UniProt P37231). As to the kind of experiment: ATG_PPARg_TRANS: Attagene TRANS-FACTORIAL HepG2 Assay for human Peroxisome Proliferator-activated Receptor-gamma (PPARg) (AID 2283007; active means hit-call score of the fitted dose curve at least 0.9, where 1 is the maximum). The procedure, abridged: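 Twenty-four hours after chemical dosing of transiently transfected HepG2 cells, isolated RNA was converted to cDNA, reporter sequences amplified and 6-FAM-labelled, then HpaI-digested and analysed by capillary electrophoresis. Signal increase against DMSO was fitted.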

Experiment [8] has as its target Nuclear receptor subfamily 1 group I member 2 (Homo sapiens) (UniProt O75469). Description: ATG_PXR_TRANS: Attagene TRANS-FACTORIAL HepG2 Assay for human Pregnane X Receptor (PXR) (AID 2283008; active means hit-call score of the fitted dose curve at least 0.9, where 1 is the maximum). A digest of the protocol:
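Measures mRNA induction of a GAL4-UAS-driven reporter in human HepG2 cells transiently expressing PXR fused to Gal4, following 24 h treatment. DMSO served as negative control and baseline.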

Experiment [9] concerns the target human RAR-related Orphan Receptor beta (RORb), RORB (gene 6096) (UniProt Q92753). Description: ATG_RORb_TRANS: Attagene TRANS-FACTORIAL HepG2 Assay for human RAR-related Orphan Receptor beta (RORb) (AID 2283010; active means hit-call score of the fitted dose curve at least 0.9, where 1 is the maximum). The procedure, abridged: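 Readout is reporter-gene mRNA induction, detected as fluorescence after RT-PCR and capillary electrophoresis, fitted for gain of signal against DMSO controls. Transiently transfected HepG2 liver cells carrying GAL4-UAS reporter constructs were treated for 24 hours.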

In experiment [10] the target is human Retinoic Acid Receptor beta (RARb), RARB (gene 5915) (UniProt P10826). As to the kind of experiment: ATG_RARb_TRANS: Attagene TRANS-FACTORIAL HepG2 Assay for human Retinoic Acid Receptor beta (AID 2283004; active means hit-call score of the fitted dose curve at least 0.9, where 1 is the maximum). A digest of the protocol:
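Transient transfection of HepG2 with multiple reporter units → chemical dosing, 24 h → total RNA isolation → RT with oligo(dT) → reporter-specific PCR, 6-FAM primer extension, HpaI digest → capillary electrophoresis. Positive direction vs DMSO control.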

In experiment [11] the target is Retinoic acid receptor alpha (Homo sapiens) (UniProt P10276). Description: ATG_RARa_TRANS: Attagene TRANS-FACTORIAL HepG2 Assay for human Retinoic Acid Receptor alpha (RARa) (AID 2283005; active means hit-call score of the fitted dose curve at least 0.9, where 1 is the maximum). The procedure, abridged: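 HepG2 cells transiently transfected with multiple reporter units expressing chimeric RARα-GAL4 fusion, with GAL4-UAS-driven reporters. After 24 h compound exposure, reporter mRNA induction quantified by RT-PCR and capillary electrophoresis with fluorescent labeling; gain-of-signal fitted relative to DMSO control.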

A short description of experiment [12]: BSK_3C_TissueFactor: BioMAP Diversity Plus: 3C Assay for Tissue Factor Biomarker Activity (AID 2282997). Conditions: BioMAP 3C HUVEC, tissue factor biomarker readout; actives raise or lower the signal. The procedure, abridged: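 ELISA read-out of Tissue Factor levels on human umbilical vein endothelium collected 24 h after chemical dosing. Gain or loss of signal was fitted relative to DMSO.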

Experiment [13] is described as follows: BSK_3C_uPAR: BioMAP Diversity Plus: 3C Assay for Urokinase-type plasminogen activator receptor (uPAR) Biomarker Activity (AID 2282998). As to conditions: BioMAP 3C HUVEC, uPAR biomarker ELISA; actives raise or lower the signal. The procedure, abridged: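 Primary human umbilical vein endothelial cells, 3C system; surface uPAR measured by ELISA 24 h after dosing. Cytotoxicity via SRB total protein in parallel cultures; bidirectional fit against DMSO.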
A general note: An ELISA detects its analyte on a solid surface through an enzyme-linked reagent.

Experiment [14] is described as follows: BSK_3C_VCAM1: BioMAP Diversity Plus: 3C Assay for Vascular cell adhesion molecule 1 (VCAM1) Biomarker Activity (AID 2282999). Conditions: BioMAP 3C HUVEC, VCAM1 ELISA, cytokine-stimulated; actives raise or lower the signal. A digest of the protocol:
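Human umbilical vein endothelial cells were dosed with compound for 24 h, after which cell-surface VCAM-1 was quantified by ELISA. Bidirectional curve fitting used DMSO as negative control and activity baseline.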

Experiment [15] can be described thus: BSK_4H_Eotaxin3: BioMAP Diversity Plus: 4H Assay for Eotaxin 3 Biomarker Activity (AID 2283000).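 Further: CCL26 protein level quantified by ELISA in parallel with SRB cytotoxicity check.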 As to conditions: primary human endothelial cells (HUVEC); actives raise or lower the signal. A digest of the protocol: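 Chemicals were added to human umbilical vein endothelium cultures, and Eotaxin-3 was quantified by ELISA at 24 h. Values were derived by bidirectional fitting with DMSO serving as negative control and activity baseline.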

Experiment [16] can be described thus: BSK_3C_Proliferation: Cell Proliferation Assessment in the BioMAP Diversity Plus: 3C Assay (AID 2283006). Conditions: primary human endothelial cells (HUVEC). A digest of the protocol: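 Read-out is total protein by SRB absorbance at 560 nm, taken as a proxy for relative cell number. Primary human umbilical vein endothelium cultured below confluence was dosed for 48 h, TCA-fixed and SRB-stained; curves were fitted bidirectionally versus DMSO.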

For experiment [17], the target named is human Retinoic Acid Receptor gamma (RARg), RARG (gene 5916) (UniProt P13631). As to the kind of experiment: ATG_RARg_TRANS: Attagene TRANS-FACTORIAL HepG2 Assay for human Retinoic Acid Receptor gamma (RARg) (AID 2283009; active means hit-call score of the fitted dose curve at least 0.9, where 1 is the maximum). The procedure, abridged:
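Transient transfection of HepG2 with multi-reporter constructs, then 24 h chemical treatment. Total RNA isolated, reverse-transcribed, PCR-amplified, fluorescently labelled and resolved by capillary electrophoresis; activity scored as mRNA induction versus DMSO.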

The target in experiment [18] is human RAR-related Orphan Receptor gamma (RORg), RORC (gene 6097) (UniProt P51449). Description: ATG_RORg_TRANS: Attagene TRANS-FACTORIAL HepG2 Assay for human RAR-related Orphan Receptor gamma (RORg) (AID 2283011; active means hit-call score of the fitted dose curve at least 0.9, where 1 is the maximum). The procedure, abridged: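 First, HepG2 liver cells were transfected with GAL4-UAS-driven reporter constructs and the RORg-Gal4 fusion. Next, they were treated with chemical for 24 h. Finally, reporter mRNA was quantified by RT-PCR and capillary electrophoresis, with upward activity fitted against DMSO.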

Read-out in experiment [19]: Intercellular Adhesion Molecule 1 (ICAM1), ICAM1 (gene 3383)
Description: BSK_3C_ICAM1: BioMAP Diversity Plus: 3C Assay for Intercellular Adhesion Molecule 1 (ICAM1) Biomarker Activity (AID 2283003). As to conditions: primary human endothelial cells (HUVEC); actives raise or lower the signal. The procedure, abridged: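 ICAM-1 levels measured by ELISA after HUVEC cultures in the 3C system had been dosed for 24 h. Gain or loss of signal relative to DMSO was fitted in both directions.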

Nuclear receptor subfamily 1 group I member 2 (Homo sapiens), sequence (O75469 whole entry, looked up, the tested form may be a part): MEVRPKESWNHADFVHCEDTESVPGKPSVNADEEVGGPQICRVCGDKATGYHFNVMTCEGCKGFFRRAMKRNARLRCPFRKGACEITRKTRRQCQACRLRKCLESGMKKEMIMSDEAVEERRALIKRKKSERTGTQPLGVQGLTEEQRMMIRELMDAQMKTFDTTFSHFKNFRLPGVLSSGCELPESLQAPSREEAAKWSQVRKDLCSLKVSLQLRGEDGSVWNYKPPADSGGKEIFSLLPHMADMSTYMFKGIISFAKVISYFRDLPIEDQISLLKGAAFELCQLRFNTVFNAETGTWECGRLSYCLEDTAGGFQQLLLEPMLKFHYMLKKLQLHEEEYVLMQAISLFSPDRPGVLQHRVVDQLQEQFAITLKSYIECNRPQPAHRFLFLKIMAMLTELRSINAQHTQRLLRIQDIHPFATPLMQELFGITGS
Myc proto-oncogene protein (Homo sapiens), sequence (P01106 whole entry, looked up): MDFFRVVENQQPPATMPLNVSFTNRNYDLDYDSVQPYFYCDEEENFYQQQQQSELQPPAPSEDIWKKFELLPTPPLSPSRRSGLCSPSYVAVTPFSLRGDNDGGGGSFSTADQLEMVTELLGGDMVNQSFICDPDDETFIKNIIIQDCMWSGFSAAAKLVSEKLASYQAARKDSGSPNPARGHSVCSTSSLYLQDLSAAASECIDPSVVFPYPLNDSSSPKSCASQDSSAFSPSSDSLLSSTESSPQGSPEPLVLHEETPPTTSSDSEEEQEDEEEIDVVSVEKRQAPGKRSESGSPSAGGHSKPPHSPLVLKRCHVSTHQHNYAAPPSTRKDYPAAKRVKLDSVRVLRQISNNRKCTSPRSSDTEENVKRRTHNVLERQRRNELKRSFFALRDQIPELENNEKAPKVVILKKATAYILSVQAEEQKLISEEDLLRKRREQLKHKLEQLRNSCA
Cellular tumor antigen p53 (Homo sapiens), sequence (P04637 whole entry, looked up): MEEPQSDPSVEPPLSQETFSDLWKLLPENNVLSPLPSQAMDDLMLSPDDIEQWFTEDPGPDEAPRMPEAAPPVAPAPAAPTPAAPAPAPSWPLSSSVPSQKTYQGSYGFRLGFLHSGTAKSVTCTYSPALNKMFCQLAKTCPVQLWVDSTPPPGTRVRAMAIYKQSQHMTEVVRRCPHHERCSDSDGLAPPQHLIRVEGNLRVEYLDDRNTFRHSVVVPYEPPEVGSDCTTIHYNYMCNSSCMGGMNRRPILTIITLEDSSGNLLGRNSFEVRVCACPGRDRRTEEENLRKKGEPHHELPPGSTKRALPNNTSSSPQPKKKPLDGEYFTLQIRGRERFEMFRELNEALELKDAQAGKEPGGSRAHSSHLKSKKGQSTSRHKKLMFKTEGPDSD
human Peroxisome Proliferator-activated Receptor delta (PPARd), PPARD (gene 5467), sequence (Q03181 whole entry, looked up, the tested form may be a part): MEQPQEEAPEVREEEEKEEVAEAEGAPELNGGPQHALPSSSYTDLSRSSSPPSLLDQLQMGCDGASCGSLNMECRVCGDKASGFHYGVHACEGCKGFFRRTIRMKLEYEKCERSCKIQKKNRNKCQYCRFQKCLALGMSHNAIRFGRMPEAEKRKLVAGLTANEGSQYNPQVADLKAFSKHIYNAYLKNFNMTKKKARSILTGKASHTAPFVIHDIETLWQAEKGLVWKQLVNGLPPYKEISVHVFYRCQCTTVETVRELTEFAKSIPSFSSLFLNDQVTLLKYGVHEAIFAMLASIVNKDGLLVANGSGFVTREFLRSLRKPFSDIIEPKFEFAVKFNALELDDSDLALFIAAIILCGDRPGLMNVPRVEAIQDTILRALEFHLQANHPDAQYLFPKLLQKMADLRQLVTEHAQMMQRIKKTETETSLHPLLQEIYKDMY
human Peroxisome Proliferator-activated Receptor alpha (PPARa), PPARA (gene 5465), sequence (Q07869 whole entry, looked up, the tested form may be a part): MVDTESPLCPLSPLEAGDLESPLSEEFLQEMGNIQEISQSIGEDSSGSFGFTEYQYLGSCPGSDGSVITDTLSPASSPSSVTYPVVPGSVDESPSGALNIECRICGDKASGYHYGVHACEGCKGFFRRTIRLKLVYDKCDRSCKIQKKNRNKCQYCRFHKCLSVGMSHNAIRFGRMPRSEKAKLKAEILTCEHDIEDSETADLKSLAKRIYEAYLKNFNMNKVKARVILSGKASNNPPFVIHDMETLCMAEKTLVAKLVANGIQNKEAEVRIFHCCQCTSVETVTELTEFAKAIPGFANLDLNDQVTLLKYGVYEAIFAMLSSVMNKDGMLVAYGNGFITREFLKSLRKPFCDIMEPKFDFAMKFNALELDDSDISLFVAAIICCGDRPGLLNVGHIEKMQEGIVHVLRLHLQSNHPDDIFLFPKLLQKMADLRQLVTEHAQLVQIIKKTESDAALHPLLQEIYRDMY
human Retinoic Acid Receptor beta (RARb), RARB (gene 5915), sequence (P10826 whole entry, looked up): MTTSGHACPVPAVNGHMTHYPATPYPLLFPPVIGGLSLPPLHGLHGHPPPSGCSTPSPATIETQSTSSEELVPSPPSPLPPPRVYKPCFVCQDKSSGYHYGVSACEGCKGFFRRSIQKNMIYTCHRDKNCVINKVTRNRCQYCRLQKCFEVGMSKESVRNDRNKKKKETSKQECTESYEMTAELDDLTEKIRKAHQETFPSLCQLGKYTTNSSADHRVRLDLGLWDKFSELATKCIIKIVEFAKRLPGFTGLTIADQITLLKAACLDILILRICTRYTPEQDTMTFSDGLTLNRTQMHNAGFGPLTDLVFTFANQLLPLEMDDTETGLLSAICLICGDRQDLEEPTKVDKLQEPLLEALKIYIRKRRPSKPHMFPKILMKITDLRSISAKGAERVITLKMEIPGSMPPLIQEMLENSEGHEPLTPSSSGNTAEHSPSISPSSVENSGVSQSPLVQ
Peroxisome proliferator-activated receptor gamma (Homo sapiens), sequence (P37231 whole entry, looked up): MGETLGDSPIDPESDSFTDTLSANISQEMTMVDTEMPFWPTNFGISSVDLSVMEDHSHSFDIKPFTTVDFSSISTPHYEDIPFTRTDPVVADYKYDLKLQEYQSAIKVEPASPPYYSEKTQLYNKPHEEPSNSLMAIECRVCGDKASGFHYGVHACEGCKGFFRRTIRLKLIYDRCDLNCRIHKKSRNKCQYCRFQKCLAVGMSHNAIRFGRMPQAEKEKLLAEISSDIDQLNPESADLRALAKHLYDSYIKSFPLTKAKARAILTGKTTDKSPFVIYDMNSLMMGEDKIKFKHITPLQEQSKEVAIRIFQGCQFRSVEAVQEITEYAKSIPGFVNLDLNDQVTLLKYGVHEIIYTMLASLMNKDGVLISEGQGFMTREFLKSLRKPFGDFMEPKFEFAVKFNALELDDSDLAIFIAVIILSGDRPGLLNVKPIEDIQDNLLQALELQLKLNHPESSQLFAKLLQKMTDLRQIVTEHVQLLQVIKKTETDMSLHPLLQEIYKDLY
human Retinoic Acid Receptor gamma (RARg), RARG (gene 5916), sequence (P13631 whole entry, looked up): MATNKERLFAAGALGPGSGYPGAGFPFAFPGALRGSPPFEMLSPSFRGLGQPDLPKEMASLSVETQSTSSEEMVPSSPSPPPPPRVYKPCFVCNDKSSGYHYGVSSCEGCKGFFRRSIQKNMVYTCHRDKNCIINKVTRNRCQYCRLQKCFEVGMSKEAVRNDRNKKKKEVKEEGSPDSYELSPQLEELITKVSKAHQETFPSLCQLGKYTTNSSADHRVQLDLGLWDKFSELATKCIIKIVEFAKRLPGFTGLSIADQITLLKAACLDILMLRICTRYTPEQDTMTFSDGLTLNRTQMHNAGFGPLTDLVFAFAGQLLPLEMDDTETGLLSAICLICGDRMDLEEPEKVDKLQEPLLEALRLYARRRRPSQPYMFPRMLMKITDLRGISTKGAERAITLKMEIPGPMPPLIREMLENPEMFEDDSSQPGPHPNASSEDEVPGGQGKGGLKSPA
Retinoic acid receptor alpha (Homo sapiens), sequence (P10276 whole entry, looked up, the tested form may be a part): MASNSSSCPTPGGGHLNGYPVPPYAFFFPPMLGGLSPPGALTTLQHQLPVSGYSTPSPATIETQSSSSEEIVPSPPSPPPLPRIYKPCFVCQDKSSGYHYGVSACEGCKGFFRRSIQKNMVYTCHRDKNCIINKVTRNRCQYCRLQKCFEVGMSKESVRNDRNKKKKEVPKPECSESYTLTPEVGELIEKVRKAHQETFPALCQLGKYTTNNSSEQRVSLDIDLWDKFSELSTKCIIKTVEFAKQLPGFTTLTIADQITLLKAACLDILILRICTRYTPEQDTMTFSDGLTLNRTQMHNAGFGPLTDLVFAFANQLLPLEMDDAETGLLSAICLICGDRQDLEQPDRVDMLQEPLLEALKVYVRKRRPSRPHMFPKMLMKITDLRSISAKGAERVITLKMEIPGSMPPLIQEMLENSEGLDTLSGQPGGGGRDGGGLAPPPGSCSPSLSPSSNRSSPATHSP
human RAR-related Orphan Receptor gamma (RORg), RORC (gene 6097), sequence (P51449 whole entry, looked up, the tested form may be a part): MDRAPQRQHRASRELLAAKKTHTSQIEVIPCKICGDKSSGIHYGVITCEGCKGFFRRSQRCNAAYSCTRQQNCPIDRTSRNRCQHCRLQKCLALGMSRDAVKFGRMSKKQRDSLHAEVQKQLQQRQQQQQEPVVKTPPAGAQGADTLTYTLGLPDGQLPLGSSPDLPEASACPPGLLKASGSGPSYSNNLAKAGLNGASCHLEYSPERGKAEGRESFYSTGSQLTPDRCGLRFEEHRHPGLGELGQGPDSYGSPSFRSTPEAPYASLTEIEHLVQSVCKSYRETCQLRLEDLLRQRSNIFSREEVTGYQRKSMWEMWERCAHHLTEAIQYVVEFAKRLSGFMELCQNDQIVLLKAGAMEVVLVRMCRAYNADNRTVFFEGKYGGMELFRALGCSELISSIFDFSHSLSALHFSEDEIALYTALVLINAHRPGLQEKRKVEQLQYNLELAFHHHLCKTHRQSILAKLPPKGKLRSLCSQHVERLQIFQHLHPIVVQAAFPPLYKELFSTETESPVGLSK

Take `Cc1occc(=O)c1OC(=O)C(C)C`: the compound was called inactive in [1], in experiment [2], in experiment [3], in experiment [4], in experiment [5] and in experiment [6].
For `Cc1cc(C)nc(NS(=O)(=O)c2ccc(N)cc2)n1`, the outcome in experiment [1], in experiment [2], in experiment [3], in experiment [4], in experiment [5] and in experiment [6] was inactive. For the same compound, the call in [7], in [8] and in experiment [9] was inactive.
For `NC(=S)NNC(N)=S`, the compound was called inactive in experiment [1], in experiment [2], in experiment [3], in experiment [4], in experiment [5] and in [6]. Also, the compound was classed as inactive in experiment [10], in [11], in [7] and in experiment [8].
Turning to `Cc1cc(CCC(=O)OCCOCCOCCOC(=O)CCc2cc(C)c(O)c(C(C)(C)C)c2)cc(C(C)(C)C)c1O`, the result in [1], in [3], in [4], in experiment [12], in [14] and in experiment [15] was inactive. For the same compound, the result in experiment [5], in experiment [10], in experiment [11], in experiment [16], in [17] and in experiment [18] was inactive. Besides, the concentration at half-maximal activity (AC50) in experiment [2] is 23.4 µM (active); in experiment [13], 17.8 µM (active); in experiment [7], 24.2 µM (active); in [8], 23.3 µM (active).
With `CCOC(=O)COC(=O)c1cc(Oc2ccc(C(F)(F)F)cc2Cl)ccc1[N+](=O)[O-]`, the outcome in experiment [1], in experiment [2], in [3], in experiment [4], in [6] and in [17] was inactive. The AC50 is 14.5 µM (active) in experiment [5], 11.1 µM (active) in experiment [7] and 22.2 µM (active) in [8].
On to `C=C(C)C(=O)OCCOC1CC2CC1C1C=CCC21` (configuration not stated), for which the result in [1], in experiment [3], in experiment [4], in experiment [5], in experiment [6] and in experiment [7] was inactive. The result in experiment [8] and in experiment [18] was inactive. Also, the AC50 in experiment [2] is 177 µM (active).
On to `C[C@@H]1CCN(C(=O)[C@H](CCCN=C(N)N)NS(=O)(=O)c2cccc3c2NC[C@H](C)C3)[C@@H](C(=O)O)C1`, for which the result in experiment [1], in [2], in experiment [3], in experiment [4], in experiment [12] and in experiment [13] was inactive. Also, the result in [14], in experiment [15], in experiment [19], in experiment [10], in experiment [16] and in [7] was inactive. The outcome in experiment [17] was inactive.
